We go through four compounds from PubChem BioAssay (EPA / NIEHS).

Inconclusive results are not listed. Activity calls are given as the source filed them. Rule for the calls, unless noted: active = hit-call score of the fitted dose curve at least 0.9, where 1 is the maximum; inactive = score below 0.9.

A short description of test [1]: ACEA_ER_80hr: ACEA Biosciences xCELLigence Real-Time Cell Analysis on Estrogen Receptor Agonism for Proliferation (AID 2282667; active = hit-call score of the fitted dose curve at least 0.9, where 1 is the maximum). The note with it: T47D proliferation, impedance (xCELLigence), 80 h. The procedure, abridged:
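T47D human breast cells were seeded on electrode plates, monitored overnight, then exposed continuously to compounds in eight-point 1:4 dilutions from 100 uM (max 0.5% DMSO). Impedance-based growth was read at 80 h, fitted upward relative to DMSO.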

A short description of test [2]: ATG_CRE_CIS: Attagene CIS-FACTORIAL HepG2 Assay for human cAMP Responsive Element (CRE) binding protein 3 (AID 2282926). To be noted: HepG2 CRE cis-reporter, Attagene multiplexed mRNA; actives raise or lower the signal. The essentials: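 Capillary electrophoresis of 6-FAM-labelled, HpaI-digested PCR products quantified reporter transcripts. These came from HepG2 transiently transfected with cis-element reporters and exposed to test chemicals for 24 hours, with DMSO defining baseline activity.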

In test [3] the target is CCAAT/enhancer-binding protein beta (Homo sapiens) (UniProt P17676). In words: ATG_C_EBP_CIS: Attagene CIS-FACTORIAL HepG2 Assay for human CCAAT/Enhancer Binding Protein (C/EBP) beta (AID 2282927). To be noted: HepG2 Attagene cis-factorial transcription factor reporter; actives raise or lower the signal. The procedure, abridged:
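HepG2 transiently transfected with multiplexed reporter units under cis-regulatory promoters reporting endogenous C/EBPb activity. After 24 h exposure, reporter mRNA assayed by RT-PCR, fluorescent labelling, HpaI digestion and capillary electrophoresis; bidirectional fitting versus DMSO.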

A short description of test [4]: ATG_CMV_CIS: Attagene CIS-FACTORIAL HepG2 Assay for human CMV (Internal Marker) (AID 2282928).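 Note: endpoint acts as a background internal control marker rather than a target.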 To be noted: HepG2 CMV promoter reporter, transcription factor profiling; actives raise or lower the signal. The procedure, abridged: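 Reporter transcripts from transfected HepG2 cells are isolated after 24 h of chemical dosing, reverse-transcribed and amplified. Fragments labeled with 6-FAM are cut with HpaI and quantified by capillary electrophoresis; DMSO defines baseline.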

Test [5] is described as follows: ATG_DR4_LXR_CIS: Attagene CIS-FACTORIAL HepG2 Assay for human Liver X Receptor (LXR), DR4 submotif (AID 2282929). To be noted: HepG2 Attagene DR4 cis-reporter, mRNA transcription; actives raise or lower the signal. The essentials: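 HepG2 cells were transiently transfected with multiple cis-regulated reporter units and dosed for 24 hours. The DR4 reporter mRNA was quantified by RT-PCR, 6-FAM labelling and capillary electrophoresis. Bidirectional fits used DMSO as baseline.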

The nature of test [6]: ATG_AP_1_CIS: Attagene CIS-FACTORIAL HepG2 Assay for human Activator Protein 1 (AP-1) (AID 2282931). The note with it: HepG2 Attagene cis-factorial AP-1 reporter mRNA; actives raise or lower the signal. The procedure, abridged: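 HepG2 cells transiently transfected with cis-element-driven reporter transcription units, dosed for 24 hours. Reporter mRNA measured by RT-PCR, 6-FAM labelling, HpaI digestion and capillary electrophoresis. Bidirectional fitting against DMSO baseline.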

A short description of test [7]: ATG_BRE_CIS: Attagene CIS-FACTORIAL HepG2 Assay for human Bone Morphogenetic Protein (BMP) Response Element (BRE) (AID 2282933). To be noted: HepG2 BMP response element reporter, Attagene transcription factor profiling; actives raise or lower the signal. The procedure, abridged:
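Multiplexed cis-reporter assay, HepG2, 24 h exposure. mRNA from reporter units quantified via RT-PCR/CE; DMSO baseline; bidirectional curve fit.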

Test [8] has as its target Retinoic acid receptor alpha (Homo sapiens) (UniProt P10276). The test is described as follows: ATG_DR5_RAR_CIS: Attagene CIS-FACTORIAL HepG2 Assay for human Retinoic Acid Receptor Alpha (RARE), DR5 submotif (AID 2282934). The note with it: HepG2 Attagene cis-factorial RARE DR5 reporter, mRNA; actives raise or lower the signal. The essentials: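 HepG2 cells transiently transfected with multiplexed reporter units; DR5 cis-element drives reporter through endogenous transcription factors. After 24 h dosing, reporter mRNA quantified by RT-PCR, fluorescent labeling, HpaI digestion and capillary electrophoresis; bidirectional fitting versus DMSO.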

Test [9] concerns the target Transcription factor E2F1 (Homo sapiens) (UniProt Q01094). The test is described as follows: ATG_E2F_CIS: Attagene CIS-FACTORIAL HepG2 Assay for human E2F Transcription Factor 1 (AID 2282935). The note with it: HepG2 Attagene cis-reporter, E2F reporter RNA transcripts; actives raise or lower the signal. The essentials:
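Transient MRTU transfection of HepG2; 24 h compound exposure; RNA → oligo(dT) RT → PCR → FAM label → HpaI cut → CE fluorescence. Gain/loss of signal fit against DMSO.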

Test [10] can be described thus: ATG_E_Box_CIS: Attagene CIS-FACTORIAL HepG2 Assay for human Enhancer Box (E-box) (AID 2282936). The note with it: HepG2 E-box cis-reporter transcription, actives raise or lower the signal. The procedure, abridged: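 Transiently transfected HepG2, endogenous TF-driven reporters, 24 h dosing. Readout: RT-PCR plus capillary electrophoresis of fluorescent reporter fragments. Gain or loss of signal fitted bidirectionally against DMSO baseline.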

Test [11] can be described thus: ATG_M_61_CIS: Attagene CIS-FACTORIAL HepG2 Assay for M61 Transcription Factor (Internal Marker) (AID 2282937). To be noted: HepG2 Attagene CIS-FACTORIAL M61 internal marker reporter; actives raise or lower the signal. The essentials: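 HepG2 cells transiently transfected with multiplexed cis-promoter reporter units reporting endogenous transcription factor activity, measured 24 h after dosing. Reporter mRNA quantified by RT-PCR and capillary electrophoresis; bidirectional fit against DMSO baseline.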

The nature of test [12]: ATG_EGR_CIS: Attagene CIS-FACTORIAL HepG2 Assay for human Early Growth Response 1 (EGR1) (AID 2282938). To be noted: HepG2 Attagene CIS-FACTORIAL EGR reporter mRNA; actives raise or lower the signal. The essentials: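 HepG2 cells transiently transfected with cis-element-driven multiplexed reporter units, dosed for 24 h. EGR1-element reporter mRNA quantified by RT-PCR, 6-FAM labelling, HpaI digestion and capillary electrophoresis; bidirectional fit versus DMSO.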

Test [13] in a line: ATG_M_19_CIS: Attagene CIS-FACTORIAL HepG2 Assay for M19 Transcription Factor (Internal Marker) (AID 2282939). To be noted: HepG2 Attagene CIS-FACTORIAL M19 internal marker reporter; actives raise or lower the signal. The procedure, abridged:
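Signals come from fluorescence of labelled reporter-specific PCR fragments resolved by capillary electrophoresis, following 24 h treatment of HepG2 cells transfected with cis-promoter reporter units; activity was fitted in both directions relative to DMSO.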

Test [14] is described as follows: ATG_ERE_CIS: Attagene CIS-FACTORIAL HepG2 Assay for Estrogen Response Element (ERE) (AID 2282940). The note with it: HepG2 ERE cis-reporter, Attagene RNA transcript; actives raise or lower the signal. The procedure, abridged: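 Fluorescence of capillary-separated, FAM-labelled reporter cDNA fragments indicates reporter mRNA levels in HepG2 cells exposed to chemicals for 24 h. Transient transfection with cis-regulated units; data fitted in both directions against DMSO.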

Test [15] concerns the target Hepatocyte nuclear factor 3-beta (Homo sapiens) (UniProt Q9Y261). The test is described as follows: ATG_FoxA2_CIS: Attagene CIS-FACTORIAL HepG2 Assay for human Forkhead box A2 (FOXA2) (AID 2282942). The note with it: HepG2 cis-reporter transcription factor activity, 24 h; actives raise or lower the signal. The procedure, abridged:
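HepG2 transiently transfected with a multiplexed cis-promoter reporter library read endogenous FOXA2 activity. After 24 h compound exposure, reporter mRNA was quantified by RT-PCR, HpaI digestion and capillary electrophoresis. Bidirectional fit against DMSO.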

Test [16] can be described thus: ATG_FoxO_CIS: Attagene CIS-FACTORIAL HepG2 Assay for human Forkhead box O (FoxO) (AID 2282943). The note with it: HepG2 Attagene cis-reporter, FoxO element, mRNA; actives raise or lower the signal. The essentials:
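HepG2 cells transiently transfected with cis-element-driven reporter units report endogenous FoxO activity. After 24 h chemical exposure, reporter mRNA quantified by RT-PCR, fluorescent labeling, HpaI digestion and capillary electrophoresis; bidirectional fit versus DMSO.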

Test [17] has as its target Aryl hydrocarbon receptor (Homo sapiens) (UniProt P35869). The test is described as follows: ATG_Ahr_CIS: Attagene CIS-FACTORIAL HepG2 Assay for human Aryl Hydrocarbon Receptor (Ahr) (AID 2282930). To be noted: HepG2 AhR cis-factorial reporter transcription; actives raise or lower the signal. The procedure, abridged:
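HepG2 cells transiently transfected with cis-element-driven multiplexed reporter units; endogenous AhR activity read as reporter mRNA 24 h after dosing, via RT-PCR, 6-FAM labelling, HpaI digestion and capillary electrophoresis. Bidirectional fit relative to DMSO.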

Test [18] in a line: ATG_AP_2_CIS: Attagene CIS-FACTORIAL HepG2 Assay for human Activator Protein 2 (AP-2) (AID 2282932). To be noted: HepG2 AP-2 cis-reporter, Attagene transcription factor profiling; actives raise or lower the signal. The essentials:
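Read-out: fluorescent reporter mRNA via RT-PCR and capillary electrophoresis, 24 h post-dose in transiently transfected HepG2. Endogenous factors drive cis-promoter reporters; gain or loss of signal fitted bidirectionally against DMSO.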

A short description of test [19]: ATG_Ets_CIS: Attagene CIS-FACTORIAL HepG2 Assay for human Erythroblast Transformation Specific (ETS) (AID 2282941). The note with it: HepG2 ETS cis-reporter transcription, actives raise or lower the signal. The procedure, abridged:
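Bidirectional fit versus DMSO of reporter mRNA signal, detected by RT-PCR and capillary electrophoresis in HepG2 cells transiently transfected with cis-element reporters and dosed 24 h.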

A short description of test [20]: ATG_GATA_CIS: Attagene CIS-FACTORIAL HepG2 Assay for human GATA Binding Protein (AID 2282944). The note with it: HepG2 GATA cis-element reporter, Attagene multiplex mRNA; actives raise or lower the signal. The essentials:
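After transfecting HepG2 cells with multiple cis-regulated reporter units, chemicals are dosed for 24 h; isolated RNA undergoes RT-PCR and fluorescent labeling before capillary electrophoresis, with activity expressed against DMSO.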

Chain of Retinoic acid receptor alpha (Homo sapiens) (P10276 whole entry, looked up): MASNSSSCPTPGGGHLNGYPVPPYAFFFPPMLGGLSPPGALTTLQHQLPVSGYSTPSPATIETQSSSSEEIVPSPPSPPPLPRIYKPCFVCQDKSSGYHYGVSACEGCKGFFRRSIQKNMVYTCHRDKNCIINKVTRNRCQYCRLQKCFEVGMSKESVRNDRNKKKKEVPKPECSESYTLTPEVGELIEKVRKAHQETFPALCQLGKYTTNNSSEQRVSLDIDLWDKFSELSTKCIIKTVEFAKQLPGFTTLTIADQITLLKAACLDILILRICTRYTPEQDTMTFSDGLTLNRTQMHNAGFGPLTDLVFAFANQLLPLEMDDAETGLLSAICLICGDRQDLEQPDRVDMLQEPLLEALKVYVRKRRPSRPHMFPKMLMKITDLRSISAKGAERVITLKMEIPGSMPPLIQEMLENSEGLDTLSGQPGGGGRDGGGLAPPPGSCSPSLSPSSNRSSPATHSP
Chain of CCAAT/enhancer-binding protein beta (Homo sapiens) (P17676 whole entry, looked up): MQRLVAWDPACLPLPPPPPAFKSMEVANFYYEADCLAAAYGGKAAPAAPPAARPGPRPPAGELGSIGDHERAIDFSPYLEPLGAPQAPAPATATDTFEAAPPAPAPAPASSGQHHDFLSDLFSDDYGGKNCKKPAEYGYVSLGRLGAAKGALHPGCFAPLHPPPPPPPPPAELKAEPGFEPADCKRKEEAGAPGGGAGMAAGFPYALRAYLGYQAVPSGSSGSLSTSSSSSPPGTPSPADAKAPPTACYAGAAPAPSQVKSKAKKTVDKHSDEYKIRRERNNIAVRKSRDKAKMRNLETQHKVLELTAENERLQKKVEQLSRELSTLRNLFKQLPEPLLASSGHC
Chain of Hepatocyte nuclear factor 3-beta (Homo sapiens) (Q9Y261 whole entry, looked up): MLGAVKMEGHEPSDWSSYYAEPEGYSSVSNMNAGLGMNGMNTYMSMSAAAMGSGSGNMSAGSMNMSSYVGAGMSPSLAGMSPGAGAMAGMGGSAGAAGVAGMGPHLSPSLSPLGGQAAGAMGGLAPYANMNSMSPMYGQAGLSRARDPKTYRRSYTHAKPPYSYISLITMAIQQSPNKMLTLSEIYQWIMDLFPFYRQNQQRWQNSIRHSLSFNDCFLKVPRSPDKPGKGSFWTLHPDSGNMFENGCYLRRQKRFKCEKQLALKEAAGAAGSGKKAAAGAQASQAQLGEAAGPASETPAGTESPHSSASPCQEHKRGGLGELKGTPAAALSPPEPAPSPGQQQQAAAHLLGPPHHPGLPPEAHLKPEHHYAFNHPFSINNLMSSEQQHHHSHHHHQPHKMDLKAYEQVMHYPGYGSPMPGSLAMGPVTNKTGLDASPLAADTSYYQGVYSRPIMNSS
Chain of Transcription factor E2F1 (Homo sapiens) (Q01094 whole entry, looked up): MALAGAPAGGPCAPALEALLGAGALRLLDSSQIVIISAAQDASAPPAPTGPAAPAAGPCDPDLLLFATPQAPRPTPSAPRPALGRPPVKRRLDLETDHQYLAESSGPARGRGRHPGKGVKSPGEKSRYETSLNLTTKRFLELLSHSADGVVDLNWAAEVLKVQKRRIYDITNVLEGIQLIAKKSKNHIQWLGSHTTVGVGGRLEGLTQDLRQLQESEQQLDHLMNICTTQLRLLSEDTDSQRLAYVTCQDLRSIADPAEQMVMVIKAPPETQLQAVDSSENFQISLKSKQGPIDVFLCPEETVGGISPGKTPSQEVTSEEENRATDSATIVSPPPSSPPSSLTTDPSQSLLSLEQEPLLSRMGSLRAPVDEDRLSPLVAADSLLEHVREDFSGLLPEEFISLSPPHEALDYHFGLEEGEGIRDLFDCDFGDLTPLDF
Chain of Aryl hydrocarbon receptor (Homo sapiens) (P35869 whole entry, looked up): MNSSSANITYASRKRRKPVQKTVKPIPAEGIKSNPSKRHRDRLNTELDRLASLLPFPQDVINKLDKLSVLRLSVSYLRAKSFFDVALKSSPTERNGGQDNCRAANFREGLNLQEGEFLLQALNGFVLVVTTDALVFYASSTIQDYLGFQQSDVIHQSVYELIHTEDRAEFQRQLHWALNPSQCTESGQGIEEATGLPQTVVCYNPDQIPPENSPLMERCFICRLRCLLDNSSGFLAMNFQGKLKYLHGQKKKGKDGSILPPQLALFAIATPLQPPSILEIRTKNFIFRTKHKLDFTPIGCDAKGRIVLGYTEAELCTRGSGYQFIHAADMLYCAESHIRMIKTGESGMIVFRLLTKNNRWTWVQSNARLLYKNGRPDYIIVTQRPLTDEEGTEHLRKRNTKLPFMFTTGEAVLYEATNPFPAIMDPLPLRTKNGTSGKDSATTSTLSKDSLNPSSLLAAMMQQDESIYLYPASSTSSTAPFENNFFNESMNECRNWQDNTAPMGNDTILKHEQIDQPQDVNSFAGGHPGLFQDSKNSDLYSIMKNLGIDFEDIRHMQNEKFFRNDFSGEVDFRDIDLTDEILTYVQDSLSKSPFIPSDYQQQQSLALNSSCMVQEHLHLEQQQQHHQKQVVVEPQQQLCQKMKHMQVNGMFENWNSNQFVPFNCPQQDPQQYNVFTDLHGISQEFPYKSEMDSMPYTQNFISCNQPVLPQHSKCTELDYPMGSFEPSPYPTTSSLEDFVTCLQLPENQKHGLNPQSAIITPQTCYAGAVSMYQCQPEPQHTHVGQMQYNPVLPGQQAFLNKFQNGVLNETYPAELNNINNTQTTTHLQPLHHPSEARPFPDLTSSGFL

On to `O=C(O)C(F)(F)C(F)(F)C(F)(F)C(=O)O`, for which the call in test [1], in test [2], in [3], in test [4], in test [5] and in test [6] was inactive. Moreover, the outcome in [7], in test [8], in [9], in test [10], in test [11] and in test [12] was inactive. The outcome in [13], in [14], in test [15] and in test [16] was inactive.
`O=C1OC(=O)c2ccc3c4c(ccc1c24)C(=O)OC3=O`: the AC50 in [1] was 0.0537 µM (active). The result in [2], in test [3], in [4], in test [5], in test [17] and in [18] was inactive. Further, the compound was classed as inactive in test [7], in test [8], in test [9], in test [10], in test [12] and in [13]. The outcome in test [14], in test [19], in [15], in [16] and in test [20] was inactive.
For `NC(=O)C(F)(F)C(F)(F)C(F)(F)C(F)(F)C(F)(F)C(F)(F)C(F)(F)F`, the compound was classed as inactive in test [1], in test [2], in test [3], in test [4], in [5] and in test [6]. Also, the compound was classed as inactive in test [18], in test [7], in test [8], in test [9], in test [10] and in test [11]. In addition, the result in test [12], in test [13], in [19], in test [15], in test [16] and in test [20] was inactive. Also, the concentration at half-maximal activity (AC50) in [14] was 16 µM (active).
Consider `CCc1cccc(C)c1N(C(=O)C(=O)O)C(C)COC` (stereo not given), for which the call in test [1], in [2], in test [3], in [4], in test [5] and in test [6] was inactive. Also, the outcome in [7], in [8], in [9], in [10], in [11] and in test [12] was inactive. The compound was classed as inactive in [13], in test [14], in [19], in test [15] and in [16].

By AC50 is commonly meant the midpoint of the concentration-response curve, whichever way the signal moves.
